Source: PubChem (National Center for Advancing Translational Sciences (NCATS))
Rows were chosen to be rich in hits. Some 10% of all compounds tested hit in one or more screens of this group.
HP1b chromo inh: inhibitors of HP1-beta chromodomain binding to methylated histone tails; P83916; AlphaScreen HP1-beta / biotin-H3K9me3 peptide binding; 390,000 tested, 0.56% active; Potency, µM (doses to about 114 µM), for the others: at the top dose activity change, negative = inhibition, most hits filed as inhibitors; further: potency means the concentration at half of the fitted maximal effect; nearly all actives have a fitted effect of over 70% in size
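HP1-beta protein (50 nM final) preincubated 30 min at room temperature with biotinylated H3(1-18)K9me3 peptide (50 nM) in PBS pH 7.4, 0.01% Tween-20, then compound added for 30 min. AlphaScreen streptavidin donor/nickel chelate acceptor beads (10 ug/mL final), 30 min dark, luminescence read.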
JMJD2A Tudor: inhibitors of human JMJD2A Tudor domain; O75164; AlphaScreen JMJD2A-Tudor / H3K4me3 peptide binding; Potency, µM (series often up to 114 µM), inactives show top-dose activity change, negative = inhibition, hits mostly inhibitors; 390,000 tested, 4.4% active; further: potency means the concentration at half of the fitted maximal effect; on the % scale 0 is the no-effect control and ±100 the full control effect; nearly all actives have a fitted effect of over 50% in size
G9a inh: blocks human histone lysine methyltransferase G9a; Q96KQ7; G9a H3K9 monomethylation, AlphaScreen, 2 h; Potency, µM (highest dose often 102 µM), for inactives: top-dose activity, negative = inhibition, most hits filed as inhibitors; 350,000 tested, 8.8% active; further: potency means the concentration at half of the fitted maximal effect; on the % scale 0 is the no-effect control and ±100 the full control effect; nearly all actives have a fitted effect of over 75% in size
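Using a bead-based AlphaScreen, monomethylated H3K9 product from 2 h room-temperature reactions (G9a 20 nM, peptide 500 nM, SAM 20 uM) was detected with 0.5 ug/mL rabbit anti-H3K9me1 antibody.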
Six1-Eya2 blk: Six1/Eya2 interaction inhibition | activity change, % (test concentration not listed) | 360,000 tested, 0.56% active | Q15475+O00167 | AlphaScreen GST-Six1/His-Eya2 binding, biochemical; active compounds read low; in the data active means activity change below about -65%; inconclusive means mostly about -30% to -63%; further: on the % scale 0 is the no-effect control and ±100 the full control effect
Target sequence (O00167 whole entry, looked up): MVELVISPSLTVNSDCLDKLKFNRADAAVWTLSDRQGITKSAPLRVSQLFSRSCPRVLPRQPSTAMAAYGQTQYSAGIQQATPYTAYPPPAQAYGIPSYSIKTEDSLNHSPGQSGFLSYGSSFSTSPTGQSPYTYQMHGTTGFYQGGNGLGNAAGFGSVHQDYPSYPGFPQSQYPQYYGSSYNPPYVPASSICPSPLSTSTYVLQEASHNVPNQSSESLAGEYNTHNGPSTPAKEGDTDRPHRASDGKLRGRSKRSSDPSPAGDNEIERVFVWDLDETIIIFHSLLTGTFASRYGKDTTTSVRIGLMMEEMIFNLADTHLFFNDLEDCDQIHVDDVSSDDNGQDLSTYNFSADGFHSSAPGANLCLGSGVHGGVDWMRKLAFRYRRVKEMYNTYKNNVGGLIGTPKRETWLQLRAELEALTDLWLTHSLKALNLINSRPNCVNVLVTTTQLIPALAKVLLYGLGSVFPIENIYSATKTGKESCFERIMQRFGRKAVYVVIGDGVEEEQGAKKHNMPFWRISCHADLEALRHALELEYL
Target sequence (Q15475 whole entry, looked up): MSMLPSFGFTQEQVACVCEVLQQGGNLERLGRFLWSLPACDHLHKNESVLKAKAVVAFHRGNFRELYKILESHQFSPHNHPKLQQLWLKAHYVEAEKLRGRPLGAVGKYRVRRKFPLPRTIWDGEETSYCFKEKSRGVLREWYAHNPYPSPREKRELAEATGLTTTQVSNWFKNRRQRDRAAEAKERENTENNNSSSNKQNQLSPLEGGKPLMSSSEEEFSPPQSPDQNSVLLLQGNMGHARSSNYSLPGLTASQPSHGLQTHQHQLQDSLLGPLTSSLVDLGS
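Homogeneous AlphaScreen proximity assay pairing GST-Six1 with His-tagged Eya2 (added as 5X mix: 250 nM and 500 nM) in 50 mM Tris pH 8.0, 300 mM NaCl, 1 mM TCEP. Glutathione donor and nickel acceptor beads; 1 h, 37 °C, dark.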
BAZ2B block: blocks human BAZ2B; Q9UIF8; AlphaScreen BAZ2B-H3K14Ac peptide displacement; Potency, µM (top dose mostly 114 µM), for the others: at the top dose activity change, negative = inhibition, actives largely listed as inhibitors; 360,000 tested, 4.4% active; AID 504333; further: potency means the concentration at half of the fitted maximal effect; on the % scale 0 is the no-effect control and ±100 the full control effect; nearly all actives have a fitted effect of over 60% in size
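Compounds, titrated to a top concentration of 110 uM, were incubated 30 min at room temperature with preformed BAZ2B/acetyl-K14 H3 peptide complex (50 nM each). Proximity signal was measured by AlphaScreen after 20 min with beads.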
CtBP-E1A blk: inhibitors of CtBP/E1A interaction | AlphaScreen GST-E1A/His-CtBP binding, 1536-well; active compounds read low | activity change, % (test concentration not listed) | 340,000 tested, 0.49% active | AID 651724; in the data active means activity change below about -65%; inconclusive means mostly about -30% to -63%; further: on the % scale 0 is the no-effect control and ±100 the full control effect
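GST-E1A and His-tagged CtBP (125 nM each as 5X stock) were preincubated with pin-transferred compound for 2 h at 37 °C in the dark, then glutathione donor and nickel acceptor beads were added for 1 h before AlphaScreen reading.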
Active calls of the source: *; ? = inconclusive; nt = not tested or not shown; [ ] = dose if it differs, or a comment. Unless noted, the call rests on the fitted dose curve; in most records, active means well fitted inhibition curve with a large enough effect; inconclusive means small, poorly fitted or top-dose-only effect; inactive means no such curve, though single readings can be large or run the other way.

SMILES	HP1b chromo inh	JMJD2A Tudor	G9a inh	Six1-Eya2 blk	BAZ2B block	CtBP-E1A blk
O=C(CSc1nc2ccc(Cl)cc2[nH]1)NC1CCCC1	20%	-17%	25µM*	-10	?	-6
N#C/C(N=Nc1ccccc1O)=N\Nc1ccccc1O	16µM*	22µM*	?	-70*	11µM*	-82*
CCCn1nnc(NC(=O)C(C)C)n1	33%	-7%	nt	3	3%	1
Cc1cccc(Nc2nc(N)c([N+](=O)[O-])c(NCCO)n2)c1	45%	-21%	-6%	-12	-5%	-8
Cc1ccc(OCC(=O)N(c2ccc(C)cc2)S(=O)(=O)c2ccc(Cl)cc2)cc1	42%	-7%	17%[59 µM]	nt	2%	nt
COc1ccc(N2CCN(CCCNC(=O)c3ccc4nc(Cc5ccccc5)oc4c3)CC2)cc1	-33%[57 µM]	32µM*	14µM*	nt	40µM*	nt
Oc1c(C(Nc2ccccn2)c2ccccc2F)ccc2cccnc12 (configuration not stated)	12%	14µM*	?	nt	20µM*	nt
CCOC(=O)Nc1ccc2c(c1)OCO2	35%	-11%[57.1 µM]	-2%[12.7 µM]	-2	-26%	7
CCN(CC)S(=O)(=O)c1ccc2c(c1)nc(SCC(=O)N1CCCCCC1)n2-c1ccc(OC)cc1	6%	-11%	-6%[59 µM]	-8	-2%	-14
CCCCCCCCCCCCCCCCCC(=O)OCC(C)O (configuration not stated)	nt	nt	25µM*	nt	nt	nt
CC(=O)N1CCCc2cc(S(=O)(=O)N(C)CC(=O)Nc3ccc(C(C)C)cc3)ccc21	28%[57 µM]	-4%	-28%[59 µM]	nt	1%	nt
CC(=O)c1c(N2CCN(Cc3ccccc3)CC2)[nH]c(-c2ccccc2)nc1=S	14%	?	71µM*	-8	?	-5
Cc1cc(C)nc(N/N=C/C2=C(O)CC(c3ccc(F)cc3)CC2=O)n1 (configuration not stated)	44%	32µM*	1%	?	22µM*	nt
Cc1ccc(S(=O)(=O)NC(Cc2ccccc2)C(=O)O)cc1 (configuration not stated)	37%	5%[57.1 µM]	-31%	5	-5%	9
Cn1c(SCCCC(=O)c2ccc(F)cc2)nnc1-c1ccncc1	24%	-16%	7%[2.33 µM]	7	15%	4
CC(C)OC(=O)c1cccnc1SCC(=O)Nc1ccc(C(F)(F)F)cc1Cl	27%	-11%	9%[59 µM]	nt	9%	nt
CCN(C(=O)Cn1nc(Cc2ccncc2)c2ccccc2c1=O)c1cccc(Cl)c1	23%	-25%	-6%[59 µM]	nt	-15%	nt
CCc1n[nH]c(=S)n1/N=C/c1cc(OC)cc([N+](=O)[O-])c1O	?	5µM*	7.9µM*	-3	14%	-13
COc1ccc(/C=N/OCC(=O)OCC(=O)N(C)c2ccccc2)cc1	21%	-2%	50µM*	-2	-2%	3
COc1cc(=O)[nH]c(SCC(=O)Nc2nc3c(s2)CCCC3)n1	-5%	32µM*	9%[59 µM]	-2	2%	9
CCC1(CC)Cc2ccccc2C(CC(=O)N2CCOCC2)=N1	-24%	22µM*	40µM*	-7	56µM*	0
COCCn1c(SCC(=O)NNC(=O)Cc2ccccc2)nc2ccccc2c1=O	53%	-5%[11.4 µM]	2%	-4	-15%	nt
Cc1ccc(S(=O)(=O)C2(C(=O)Nc3ccc(Cl)c(C(F)(F)F)c3)CC2)cc1	71%	12%	21%[59 µM]	nt	33%	nt
COC(=O)c1cc(OC)c(OC)cc1NC(=O)CN1C(=O)c2ccccc2C1=O	27%	?	2%[59 µM]	0	?	1
CC(CCc1ccccc1)NC(=O)Cn1c(=O)nc(-c2ccccc2)c2cc(Cl)ccc21 (configuration not stated)	32%	-6%	2%[12.7 µM]	nt	-6%	nt
SMILES	HP1b chromo inh	JMJD2A Tudor	G9a inh	Six1-Eya2 blk	BAZ2B block	CtBP-E1A blk
CCCC12CN3CC(C)(CN(C1)C3c1ccco1)C2=O (configuration not stated)	-2%	56µM*	19%	0	1%	10
CCOc1ccccc1C=C1SC(=S)N(CC)C1=O	-23%[57 µM]	?	nt	-4	nt	-6
CCN(CC)S(=O)(=O)c1ccc2c(c1)nc(-c1ccccn1)n2C	2%	32µM*	10µM*	-16	4%	0
COc1cccc(CNCCSc2nnnn2C)c1OCc1ccccc1	26%	-14%	7%[59 µM]	nt	-18%	nt
O=C(CCS(=O)(=O)c1ccccc1)Nc1nc2cc3c(cc2s1)OCCO3	38%	-25%	?	8	79µM*	15
Cc1nc(C)c(CCNC(=O)c2ccc(C(F)(F)F)cc2)s1	21%	-8%	45µM*	4	5%	-2
CC(C)c1cnc2c(c1SCC(=O)Nc1cccc(F)c1)c(=O)n(C)c(=O)n2C	16%[57 µM]	-25%	?	nt	-5%	nt
Cc1ccc(NC(=O)CCC(=O)N/N=C/c2cc([N+](=O)[O-])ccc2O)cc1	22%	-24%	9%	-87*	8%	-65*
NC(=O)c1cc(-c2ccccc2)nc(N2CCOCC2)n1	32%	11%	21%[59 µM]	-21	-2%	-21
COc1ccc(F)cc1S(=O)(=O)NCCc1csc(-c2ccc(Cl)cc2)n1	23%[57 µM]	-9%	1%[59 µM]	nt	2%	nt
COc1ccc(-c2csc(NC(=O)CSCc3c(C)noc3C)n2)cc1OC	-2%	-28%	nt	-15	?	-23
Nc1ncnc(N)c1N=Nc1ccccc1	16%	-15%	5%	-5	-6%	-22
CC(C)(NO)/C(=N/O)c1cccs1	-26%	10µM*	7.1µM*	11	45µM*	1
COc1cc(NC(=O)Cc2cccs2)cc(OC)c1	?	-15%[11.4 µM]	11%[59 µM]	-2	14%	3
C[N+]1(CCC(=O)c2ccccc2)CCCCC1	?	?	2µM*	1	-2%	6
Cc1cccc(C)c1NC(=O)c1sccc1SCc1cccc(C(F)(F)F)c1	75%	1%	?	14	10%	9
C/C(CCC(C)C)=N\NC(=S)NCc1ccccc1	-10%	56µM*	45µM*	-23	?	-14
Cc1ccc(SCC(=O)OCC(=O)N(CCC#N)c2ccccc2)cc1C	53%	?	56µM*	-4	13%	2
O=C(CNC(=O)c1ccco1)Nc1ccc(F)cc1	-9%	-16%	15%[12.7 µM]	2	-6%	-96*
CC1=C(C(=O)O)N2C(=O)C(NC(=O)c3ccn(C)n3)C2SC1 (configuration not stated)	41%	-32%	?	-2	?	0
Cc1occc1-c1nnc(SCCCC(=O)c2ccc(F)cc2)n1C	7%	-29%	50µM*	6	?	-3
